# According to the supplement of paper PMC6522484:
# ± gives the standard deviation of the averaged measurements.
# What was measured:
# DLD1 [1] = assay: cell viability (CellTiter-Glo) relative to plate median (fraction of plate median); higher = more viable cells; details: 5 µM; treatment time 24 h; reporter: 7TFP
# In short: (§1)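 After seeding in 384-well plates, colorectal cancer cell lines carrying stable lentiviral TCF/Wnt firefly luciferase reporters (7TFP or TCF4/Wnt) were left 24 h. Library compounds were then added at a final 5 µM for 24 h. A Tecan F500 reader measured firefly luciferase or CellTiterGlo luminescence on parallel plates, with each well normalised to the plate median by webcellHTS2 (additive, no log transformation), and two independent replicates averaged.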
# HCT116 = assay: as above; details: 5 µM; treatment time 24 h; reporter: TCF4/Wnt
# In short: as §1
# SW480 [2] = assay: as above; details: 5 µM; treatment time 24 h; reporter: 7TFP
# In short: as §1
# DLD1 [3] = assay: TCF/Wnt firefly luciferase reporter signal relative to plate median (fraction of plate median); higher = higher Wnt reporter signal; details: 5 µM; treatment time 24 h; reporter: 7TFP
# In short: as §1
# SW480 [4] = assay: as above; details: 5 µM; treatment time 24 h; reporter: 7TFP
# In short: as §1
SMILES,cell viability (DLD1 [1]),cell viability (HCT116),cell viability (SW480 [2]),TCF/Wnt firefly luciferase reporter signal (DLD1 [3]),TCF/Wnt firefly luciferase reporter signal (SW480 [4])
CC(C)Cc1ccc(C(C)C(=O)O)cc1 (stereo not given),0.962 ± 0.082,1.04 ± 0.028,1.04 ± 0.068,1.03 ± 0.021,1.06 ± 0.028
CC1(C)CC[C@]2(C)CC[C@]3(C)C(=CC[C@@H]4[C@@]5(C)CC[C@H](O)C(C)(C)[C@@H]5CC[C@]43C)[C@@H]2C1 [beta-AMYRIN],1.01 ± 0.073,0.962 ± 0.016,0.994 ± 0.093,0.913 ± 0.016,0.9235 ± 0.0021
O=C(O)CCC(=O)OC[C@@H](NC(=O)C(Cl)Cl)[C@H](O)c1ccc([N+](=O)[O-])cc1,1 ± 0.12,0.895 ± 0.04,0.977 ± 0.027,0.838 ± 0.044,0.97 ± 0.022
Cc1cc(C(C)(C)CC(C)(C)C)ccc1OCCOCC[N+](C)(C)Cc1ccccc1,1.02 ± 0.069,0.977 ± 0.076,1.08 ± 0.014,0.87 ± 0.061,0.909 ± 0.028
CCCCNc1cc(C(=O)O)cc(S(N)(=O)=O)c1Oc1ccccc1,1.015 ± 0.0071,0.947 ± 0.022,1.04 ± 0.035,1.03 ± 0.16,1.06 ± 0.057
O=C(N[C@H](CO)[C@H](O)c1ccc([N+](=O)[O-])cc1)C(Cl)Cl,0.939 ± 0.013,0.918 ± 0.14,1.04 ± 0.042,1.09 ± 0.085,1 ± 0.013
O=c1c(O)c(-c2ccc(O)cc2O)oc2cc(O)cc(O)c12,1.11 ± 0.11,1.155 ± 0.0071,1.15,1.11 ± 0.099,1.11 ± 0.15
COc1ccc2cc1Oc1ccc(cc1)C[C@H]1c3c(cc4c(c3Oc3cc5c(cc3OC)CCN(C)[C@@H]5C2)OCO4)CCN1C,1.02 ± 0.052,0.934 ± 0.052,1.14 ± 0.035,1 ± 0.054,1.05 ± 0.028
C=CC(C1=CC(=O)C(OC)=CC1=O)c1ccc(O)cc1 (stereo not given),1.01,1.1 ± 0.021,1.02,0.879 ± 0.0028,0.877 ± 0.12
CCCNC(C)C(=O)Nc1ccccc1C (stereo not given),1 ± 0.013,0.972 ± 0.096,1.03 ± 0.028,0.912 ± 0.028,0.96 ± 0.03
C[N+]1(C)[C@@H]2CC[C@H]1C[C@@H](OC(=O)C(O)c1ccccc1)C2 (stereo not given in full),1.08 ± 0.035,0.941 ± 0.079,1.085 ± 0.0071,1.1 ± 0.042,1.01 ± 0.15
CC(=O)O[C@H]1CC[C@@]2(C)[C@H](CC[C@@H]3[C@@H]2CC[C@]2(C)[C@@H]4[C@H](C[C@@H]32)O[C@]2(CC[C@@H](C)CO2)[C@H]4C)C1,1.01 ± 0.028,0.979 ± 0.1,0.977 ± 0.0014,0.836 ± 0.043,0.941 ± 0.083
O=C(CCCCCCCCCCCCC1CCCC1)Nc1ccc(S(=O)(=O)c2ccc(NC(=O)CCCCCCCCCCCCC3CCCC3)cc2)cc1,1.02 ± 0.062,1.04 ± 0.087,1.03 ± 0.028,1.01 ± 0.12,1 ± 0.036
C=C[C@@]1(C)CC(=O)[C@]2(O)[C@@]3(C)[C@@H](O)CCC(C)(C)[C@@H]3[C@H](O)[C@H](OC(C)=O)[C@@]2(C)O1,1.09 ± 0.099,0.942 ± 0.069,1.12 ± 0.021,1.23 ± 0.05,1.14 ± 0.099
COC(=O)c1c(C)c2c(c(C)c1O)OC(=O)c1c(C)c(Cl)c(O)c(Cl)c1O2,0.994 ± 0.037,0.865 ± 0.016,0.9555 ± 0.0078,0.895 ± 0.083,0.933 ± 0.057
COc1cc(O)cc(OC)c1OC,1.01 ± 0.019,1.01 ± 0.015,0.942 ± 0.074,0.941 ± 0.021,0.978 ± 0.0028
CC(C)(Sc1cc(C(C)(C)C)c(O)c(C(C)(C)C)c1)Sc1cc(C(C)(C)C)c(O)c(C(C)(C)C)c1,0.947 ± 0.034,0.987 ± 0.061,0.955 ± 0.028,1.01 ± 0.035,1.035 ± 0.0071
CO[C@H]1O[C@H](CO)C(O[C@@H]2OC(C(=O)O)[C@@H](O[C@H]3O[C@H](COS(=O)(=O)O)C(O[C@@H]4OC(C(=O)O)[C@@H](O[C@H]5O[C@H](CO)C(O[C@@H]6OC(C(=O)O)[C@@H](O[C@H]7O[C@H](COS(=O)(=O)O)C(O[C@@H]8OC(C(=O)O)=C[C@H](O)C8OS(=O)(=O)O)[C@H](O)[C@H]7NC(C)=O)[C@H](O)[C@H]6O)[C@H](O)[C@H]5NC(C)=O)[C@H](O)[C@H]4O)[C@H](O)[C@H]3NC(C)=O)[C@H](O)[C@H]2O)[C@H](O)[C@H]1NC(C)=O (stereo not given in full),0.988 ± 0.032,1.05 ± 0.1,1.025 ± 0.0071,0.977 ± 0.2,0.98 ± 0.043
CC(=O)O[C@@H]1C[C@H]2C(C)(C)[C@H](O)C[C@H](O)[C@]2(C)[C@H]2CC[C@@]3(C)[C@H](c4ccoc4)OC(=O)[C@H]4O[C@]43[C@@]21C,0.9065 ± 0.005,0.942 ± 0.012,0.977 ± 0.0014,1 ± 0.11,0.892 ± 0.033
CC1(C)C2CC(=O)O[C@@]3(C)C4=CC(=O)O[C@@H](c5ccoc5)[C@]4(C)CCC3[C@@]2(C)C=C[C@H]1O (stereo not given in full),0.95 ± 0.065,1.03 ± 0.047,0.993 ± 0.024,1.05 ± 0.11,1.04 ± 0.16
C=C1C(=O)O[C@H]2[C@H]1CC/C(C)=C/CC[C@@]1(C)O[C@@H]21,0.84 ± 0.12,0.998 ± 0.017,0.886 ± 0.044,0.825 ± 0.096,0.836 ± 0.049
N[C@@H](Cc1c[nH]c2ccccc12)C(=O)O,1.07 ± 0.078,1.07 ± 0.014,1.03 ± 0.014,1.21 ± 0.028,1.1 ± 0.05
CCCCCCCCCCCCCCCC(=O)OC[C@@H](NC(=O)C(Cl)Cl)[C@H](O)c1ccc([N+](=O)[O-])cc1,0.96 ± 0.0042,0.996 ± 0.02,1.01,0.971 ± 0.028,1.02 ± 0.052
COc1cc(O)c(C(=O)/C=C/c2ccc(OC)c(O)c2)c(OC)c1,1.06 ± 0.098,0.975 ± 0.093,1.1 ± 0.042,0.975 ± 0.064,0.8395 ± 0.00071
Clc1ccc(C(Cn2ccnc2)OCc2ccsc2Cl)c(Cl)c1 (stereo not given),0.966 ± 0.077,0.98 ± 0.085,1.005 ± 0.0071,0.923 ± 0.14,0.894 ± 0.023

SMILES,cell viability (DLD1 [1]),cell viability (HCT116),cell viability (SW480 [2]),TCF/Wnt firefly luciferase reporter signal (DLD1 [3]),TCF/Wnt firefly luciferase reporter signal (SW480 [4])
COc1c(-c2coc3cc4c(cc3c2=O)CC(O)C(C)(C)O4)ccc2c1C=CC(C)(C)O2 (stereo not given),0.973 ± 0.081,0.973 ± 0.12,1.02 ± 0.079,0.869 ± 0.0014,0.946 ± 0.077
CC1(C)C(=O)CC[C@@]2(C)C1C[C@@H](O)[C@@]1(C)C3=CC(=O)O[C@@H](c4ccoc4)[C@]3(C)CCC21 (stereo not given in full),0.9595 ± 0.0035,1.06,0.969 ± 0.027,0.937 ± 0.028,0.967 ± 0.013
O=C(/C=C/C=C/c1ccc2c(c1)OCO2)N1CCCCC1,1 ± 0.038,1.05 ± 0.12,1.03,1.16 ± 0.18,1.08 ± 0.19
COc1cc(CO)cc2c1C(=O)c1c(O)cc(O)cc1C2=O [Carviolin],0.883 ± 0.19,0.93 ± 0.018,0.99 ± 0.0014,0.811 ± 0.1,0.963 ± 0.044
C[C@@H]1[C@H]2[C@H](O[C@@H]3O[C@H](CO)[C@@H](O)[C@H](O)[C@H]3O)OC=C(C(=O)O)[C@H]2C[C@@H]1O,1.05 ± 0.035,1.02 ± 0.1,1.03 ± 0.014,1.07 ± 0.1,1.05 ± 0.078
COc1c(-c2ccccc2)oc2c(ccc3occc32)c1=O,1.03 ± 0.035,1.09 ± 0.078,1.03 ± 0.021,1.09 ± 0.078,1.05 ± 0.014
CC(=O)O[C@@H]1CC2C(C)(C)C(=O)C3OC3[C@]2(C)C2CC[C@@]3(C)[C@H](c4ccoc4)OC(=O)C4OC43[C@@]21C (stereo not given in full),1.06 ± 0.014,1.1 ± 0.085,1.02 ± 0.035,1.02 ± 0.057,0.864 ± 0.078
CC(C)C(=O)Nc1ccc([N+](=O)[O-])c(C(F)(F)F)c1,1.055 ± 0.0071,0.984 ± 0.037,1.02 ± 0.029,0.924 ± 0.047,0.9955 ± 0.0064
CC(C)NCC(O)COc1cccc2ccccc12 (stereo not given),0.927 ± 0.16,0.997 ± 0.047,1.03 ± 0.044,1.01 ± 0.044,0.9935 ± 0.0092
COc1c(O)cc2c(c1O)[C@@H]1O[C@H](CO)[C@@H](O)[C@H](O)[C@H]1OC2=O,0.966 ± 0.049,0.912 ± 0.039,1.02 ± 0.04,0.981 ± 0.14,1.09 ± 0.092
CN1CCOC(c2ccccc2)c2ccccc2C1 (stereo not given),0.915 ± 0.048,0.997 ± 0.1,1 ± 0.014,0.9875 ± 0.0035,0.883 ± 0.12
COc1ccc2c(c1)OCC(Cc1ccc(OC)c(OC(C)=O)c1)C2=O (stereo not given),1.025 ± 0.0071,0.919 ± 0.059,1.03,0.969 ± 0.12,0.858 ± 0.18
CC(C)(C)NC[C@H](O)COc1nsnc1N1CCOCC1,0.966 ± 0.045,0.992 ± 0.17,0.9705 ± 0.0092,0.971 ± 0.084,1.04 ± 0.042
CC(C)(C)NCC(O)COc1cccc2c1CC(O)C(O)C2 (stereo not given),1.05 ± 0.11,0.929 ± 0.015,1.04 ± 0.028,1.02 ± 0.15,0.996 ± 0.063
O=c1cc(-c2ccccc2)oc2cc(O)c(O)cc12,1.04 ± 0.14,0.986 ± 0.063,1.03 ± 0.042,0.801 ± 0.064,1 ± 0.12
Clc1ccc2c(c1)C(N1CCNCC1)=Nc1ccccc1O2,1.045 ± 0.0071,1.085 ± 0.0071,0.995 ± 0.021,0.789 ± 0.058,0.905 ± 0.042
CCn1cc(C(=O)O)c(=O)c2cc(F)c(N3CCNC(C)C3)c(F)c21 (stereo not given),0.971 ± 0.056,1.05 ± 0.057,0.98 ± 0.012,1.13 ± 0.057,0.997 ± 0.061
NC[C@@H]1O[C@H](O[C@H]2[C@@H](O)[C@H](O[C@@H]3[C@@H](O)[C@H](N)C[C@H](N)[C@H]3O[C@H]3O[C@H](CO)[C@@H](O)[C@H](O)[C@H]3N)O[C@@H]2CO)[C@H](N)[C@@H](O)[C@@H]1O,1.1 ± 0.035,0.975 ± 0.064,1.065 ± 0.0071,0.901 ± 0.043,0.995 ± 0.11
CNC[C@H](O)c1cccc(O)c1,1.02 ± 0.033,1.09 ± 0.064,0.955 ± 0.062,1.02 ± 0.13,1.075 ± 0.0071
Cc1cccc(CN2CCN(C(c3ccccc3)c3ccc(Cl)cc3)CC2)c1 (stereo not given),1.06 ± 0.028,1.05 ± 0.028,0.987 ± 0.0099,1.02 ± 0.038,0.998 ± 0.046
CCC(C)C(NC)C(=O)O (stereo not given),0.959 ± 0.073,0.923 ± 0.058,0.946 ± 0.05,1.01 ± 0.22,0.947 ± 0.09
CC(=O)O[C@@H]1CC[C@@]2(C)C(C[C@@H](OC(C)=O)[C@@]3(C)C4=CC(=O)O[C@@H](c5ccoc5)[C@]4(C)CCC23)C1(C)C (stereo partly drawn) [3alpha-ACETOXYDIHYDRODEOXYGEDUNIN],1 ± 0.021,1.04 ± 0.11,0.956 ± 0.026,1.25 ± 0.22,1.11 ± 0.028
C=C1CCC(C2CC(=O)OC2=O)C(=O)CCC2C1CC2(C)C (stereo not given),1.01 ± 0.049,1.04 ± 0.09,0.958 ± 0.0085,1.01 ± 0.19,0.901 ± 0.018
COc1cc(-c2oc3cc(O)ccc3c(=O)c2O)ccc1O,1.03 ± 0.014,1.12 ± 0.078,1.055 ± 0.0071,1 ± 0.098,1.07 ± 0.035
